ELG1 repair inh = qHTS screen for small molecules that inhibit ELG1-dependent DNA repair in human embryonic kidney (HEK293T) cells expressing luciferase-tagged ELG1. HEK293T ELG1-luciferase reporter, luminescence, 16 h; DNA damage induced by 5-fluorouridine. Potency, µM (highest dose often 46.1 µM), without a hit: at the highest dose activity change, negative = inhibition, most hits filed as inhibitors. 330,000 compounds, 2.3% hits; also: % is scaled to controls: 0 for no effect and ±100 for the full control effect; nearly all actives have a fitted effect of over 55% in size
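Luminescence from the luciferase reporter, measured 30 min after ONE-Glo reagent at room temperature, was the read-out. Beforehand, 2,000 cells per well were exposed for 16 hr at 37 °C to 5-fluorouridine together with compound or vehicle.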
SW480 rereplic = A quantitative high throughput screen for small molecules that induce DNA re-replication in SW480 colon adenocarcinoma cells. SW480 DNA re-replication, Hoechst DNA content imaging, 48 h. 340,000 compounds, 1.8% hits. Potency, µM (titrated, usually from 46.1 µM), inactives show at the highest dose re-replication activation, most hits filed as activators. AID 624297, 2012; also: % of control where 0% means no effect; nearly all actives have a fitted effect of over 55% in size
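DNA re-replication was detected as more nuclei of elevated Hoechst intensity after 48 hr exposure to compound (23 nL pinned per well of 250 cells).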
MCF10A rereplic = A quantitative high throughput screen for small molecules that induce DNA re-replication in MCF 10a normal breast cells. 350,000 compounds, 2.9% hits. AID 624296, 2012. Potency, µM (top dose mostly 46.1 µM), for inactives: at the highest dose activity, positive = re-replication, most hits filed as activators. MCF 10A DNA re-replication, Hoechst nuclear intensity, 48 h; also: % of control where 0% means no effect; nearly all actives have a fitted effect of over 50% in size
KB-V1 MDR tox = qHTS assay for MDR1-selective chemotherapeutics: Primary screen using the drug-selected MDR subline cells KB-V1. 400,000 compounds, 3.4% hits. Potency, µM (series often up to 46.1 µM), actives largely listed as cytotoxic. KB-V1 MDR cells viability, CellTiter-Glo, 72 h; also: % is scaled to controls: 0 for no effect and ±100 for the full control effect; nearly all actives have a fitted effect of over 60% in size
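In this primary screen, KB-V1 cells overexpressing P-gp are incubated with library compounds (lowest to highest concentration) for 72 h at 37 degrees C before a luminescent ATP viability read.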
KB-3-1 cytotox = qHTS assay for MDR1-selective chemotherapeutics: Primary screen using the parental adenocarcinoma cell KB-3-1; AID 1347075, 2019; 400,000 compounds, 1.4% hits; KB-3-1 viability, CellTiter-Glo ATP luminescence, 72 h; Potency, µM (highest dose often 46.1 µM), usual class: cytotoxic; also: % is scaled to controls: 0 for no effect and ±100 for the full control effect; nearly all actives have a fitted effect of over 60% in size
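Luminescent ATP read-out (CellTiter-Glo) measures survival of drug-naive KB-3-1 cells after 72 h compound exposure at 37 °C. Titration series was screened from lowest to highest concentration, with DMSO vehicle plates as background controls.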
* hit, by the source's call. This is a sample that favours compounds with a hit; in the whole collection about 8.1% have one here. Calls follow the shape of the dose curve; as a rule, active = well fitted curve in the direction sought with a large enough effect; inconclusive = small, poorly fitted or top-dose-only effect, or another doubt; inactive = no such curve, though single readings can be large; an effect the other way counts as inactive or inconclusive. Potency is read from the fitted curve at half-maximal effect.

CCOc1ccc(C2=CS/C(=C(\C#N)c3nnc4n3CCCCC4)N2CC)cc1 was read as ELG1 repair inh inconclusive, SW480 rereplic 1%, MCF10A rereplic 1%, KB-V1 MDR tox 21µM* and KB-3-1 cytotox inactive.
For NC(=S)n1[nH]c(-c2ccc([N+](=O)[O-])cc2)c(N=Nc2ccc(Cl)cc2)c1=O the results were ELG1 repair inh 2.9µM*, SW480 rereplic 17%, MCF10A rereplic -8%, KB-V1 MDR tox inactive and KB-3-1 cytotox 18µM*.
Screening Cc1nnsc1S(=O)c1ccc(Cl)c(Cl)c1 (stereo unspecified) returned ELG1 repair inh -15%, SW480 rereplic inconclusive, MCF10A rereplic inconclusive, KB-V1 MDR tox inconclusive and KB-3-1 cytotox inconclusive.
For CCCCCCn1nc(C(=O)Nc2nc3c(s2)CCCC3)c2ccccc2c1=O the results were ELG1 repair inh inconclusive, SW480 rereplic -5%, MCF10A rereplic inconclusive, KB-V1 MDR tox inactive and KB-3-1 cytotox inactive.
`CCc1ccc(C2=NN(S(C)(=O)=O)C(c3cccs3)C2)cc1` (stereo unspecified) gave ELG1 repair inh inconclusive, SW480 rereplic -8%, MCF10A rereplic 8%, KB-V1 MDR tox 15µM* and KB-3-1 cytotox inconclusive.
Screening C/C(=N\NC(=O)c1ccccc1)c1nc2ccccc2n1C returned ELG1 repair inh -22%, SW480 rereplic 13µM*, MCF10A rereplic 7%, KB-V1 MDR tox inconclusive and KB-3-1 cytotox inactive.
Screening O=C(Nc1ccc(S(=O)(=O)N2CCCCC2)cc1)c1ccc(CN2CCOCC2)cc1 returned ELG1 repair inh 7.3µM*, SW480 rereplic -4%, MCF10A rereplic inconclusive, KB-V1 MDR tox 2.1µM* and KB-3-1 cytotox 7.3µM*.
`Cc1ccccc1S(=O)(=O)N(C)C[C@@H]1OCc2cnnn2CCCC(=O)N([C@@H](C)CO)C[C@H]1C` gave KB-V1 MDR tox inconclusive and KB-3-1 cytotox inactive.
COc1cccc(/C=N/n2c(CO)nc3ccccc32)c1OC was read as ELG1 repair inh inconclusive, SW480 rereplic -5%, MCF10A rereplic inconclusive, KB-V1 MDR tox inconclusive and KB-3-1 cytotox inactive.
`CSc1nsc2nc(=O)c(/C=C3\C(C)=Nc4ccc(C)cc43)c(N)n12` gave ELG1 repair inh inconclusive, SW480 rereplic inconclusive, MCF10A rereplic 9.2µM*, KB-V1 MDR tox inactive and KB-3-1 cytotox inconclusive.
Cc1cccc2c1-c1sc(C(=O)Nc3ccccc3N3CCN(C)CC3)cc1CO2 was read as ELG1 repair inh 21µM*, SW480 rereplic inconclusive, MCF10A rereplic 4.1µM*, KB-V1 MDR tox inconclusive and KB-3-1 cytotox inactive.
Screening COc1ccc(-c2coc3c(C(=O)NCc4cccc(Cl)c4)cccc23)c(C)c1 returned KB-V1 MDR tox inconclusive and KB-3-1 cytotox inactive.
`O=C1C(Cl)=C(N2CCN(c3ccccc3[N+](=O)[O-])CC2)C(=O)c2ccccc21` gave ELG1 repair inh inconclusive, SW480 rereplic 16µM*, MCF10A rereplic inconclusive, KB-V1 MDR tox inconclusive and KB-3-1 cytotox inconclusive.
NC(=O)CSc1nc2ccc([N+](=O)[O-])cc2[nH]1 was read as ELG1 repair inh -3%, SW480 rereplic -3%, MCF10A rereplic -1%, KB-V1 MDR tox inactive and KB-3-1 cytotox inactive.
Screening O=C(NC(NNc1ccc([N+](=O)[O-])cc1)(C(F)(F)F)C(F)(F)F)c1ccccc1Cl returned ELG1 repair inh 0%, SW480 rereplic 1%, MCF10A rereplic inconclusive, KB-V1 MDR tox inactive and KB-3-1 cytotox inactive.

Screening results from PubChem.
